RORgamma inh: qHTS for inhibitors of ROR gamma transcriptional activity; Nuclear receptor ROR-gamma (Mus musculus), P51450; Drosophila S2 Gal4-RORgamma UAS-luciferase reporter, 20 h; hit rate 5.4% among 310,000; Potency, µM (doses to about 53.6 µM), inactives show at the highest dose activity change, negative = inhibition, usual class: inhibitors; also: potency is read from the fitted curve at half-maximal effect; % is scaled to controls: 0 for no effect and ±100 for the full control effect; nearly all actives have a fitted effect of over 60% in size
Target sequence (P51450 whole entry, looked up, the tested form may be a part): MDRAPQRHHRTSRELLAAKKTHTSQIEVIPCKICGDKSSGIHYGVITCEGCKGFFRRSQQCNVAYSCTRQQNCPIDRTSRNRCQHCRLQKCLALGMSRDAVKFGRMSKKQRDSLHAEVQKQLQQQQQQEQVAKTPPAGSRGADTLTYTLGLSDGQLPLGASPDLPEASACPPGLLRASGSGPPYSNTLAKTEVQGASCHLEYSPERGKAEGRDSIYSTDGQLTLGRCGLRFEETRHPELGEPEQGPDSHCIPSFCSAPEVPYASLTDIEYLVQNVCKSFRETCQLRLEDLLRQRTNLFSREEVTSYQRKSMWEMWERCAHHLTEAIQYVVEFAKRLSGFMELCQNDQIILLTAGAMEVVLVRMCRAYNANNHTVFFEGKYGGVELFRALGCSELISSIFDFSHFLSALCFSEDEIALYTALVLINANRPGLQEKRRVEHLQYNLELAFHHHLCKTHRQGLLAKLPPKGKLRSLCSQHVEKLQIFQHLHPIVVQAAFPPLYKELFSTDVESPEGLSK
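Read-out: Photinus luciferase luminescence; inhibitors lower reporter signal. Insect Schneider cells with Gal4-ROR gamma fusion under metallothionein promoter, UAS reporter; 700 uM final copper sulfate induction, 20 hr, ambient temperature.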
MCF10A rerep: A quantitative high throughput screen for small molecules that induce DNA re-replication in MCF 10a normal breast cells. hit rate 2.9% among 350,000. MCF 10A DNA re-replication, Hoechst nuclear intensity, 48 h. Potency, µM (top dose mostly 46.1 µM), inactives show top-dose activity, positive = re-replication, actives largely listed as activators; also: potency is read from the fitted curve at half-maximal effect; % of control where 0% means no effect; nearly all actives have a fitted effect of over 50% in size
IL1B secr inh: qHTS for Inhibitors of Inflammasome Signaling: IL-1-beta AlphaLISA Primary Screen; THP-1 LPS/ATP IL-1B secretion, AlphaLISA, 16 h; hits give low values; hit rate 4.7% among 360,000; activity change, % at 57.5 µM; in the data active = activity change below about -50%; inconclusive = mostly about -30% to -49%; also: % is scaled to controls: 0 for no effect and ±100 for the full control effect
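Secreted IL-1B measured by AlphaLISA bead assay after 16 h compound exposure of THP-1 cells; compounds (final up to 57.5 uM) added 1 h before LPS (250 ng/mL) and ATP (1.25 mM) stimulation; lower signal means less secretion.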
SW480 rereplic: A quantitative high throughput screen for small molecules that induce DNA re-replication in SW480 colon adenocarcinoma cells. Potency, µM (highest dose often 46.1 µM), inactives show top-dose re-replication activation, actives largely listed as activators. hit rate 1.8% among 340,000. SW480 DNA re-replication, Hoechst DNA content imaging, 48 h; also: potency is read from the fitted curve at half-maximal effect; % of control where 0% means no effect; nearly all actives have a fitted effect of over 55% in size
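Treated cells incubate 48 hr (37 C, 5% CO2), are stained 40 min with Hoechst, and nuclear fluorescence is enumerated; a rise in nuclei with high DNA signal marks re-replication.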
Gal4-VP16 FLuc: VP16 counterscreen qHTS for inhibitors of ROR gamma transcriptional activity | Drosophila S2 Gal4-VP16 UAS-luciferase, luminescence, 20 h | Potency, µM (top dose mostly 53.6 µM), for inactives: top-dose activity, negative = inhibition, usual class: inhibitors | hit rate 3.5% among 310,000 | AID 2546, 2010;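 also: Gal4-VP16 expression switched on by copper sulfate through the metallothionein promoter; potency is read from the fitted curve at half-maximal effect; % is scaled to controls: 0 for no effect and ±100 for the full control effect; nearly all actives have a fitted effect of over 50% in size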
Numbers without * were called inactive; [ ] = remark or other dose. Shown are actives, neighbours in structure and some others; about 11% of the full set was active somewhere. Unless noted, calls follow the shape of the dose curve; as a rule, active = well fitted curve in the direction sought with a large enough effect; inconclusive = small, poorly fitted or top-dose-only effect, or another doubt; inactive = no such curve, though single readings can be large; an effect the other way counts as inactive or inconclusive.

Screening c1ccc2c(c1)[nH]c1c(NCC3CCCO3)ncnc12 (stereo unspecified) returned RORgamma inh inconclusive, MCF10A rerep 6%, IL1B secr inh 11, SW480 rereplic -4% and Gal4-VP16 FLuc inconclusive.
c1ccc(-c2n[nH]c3c2CCC3)cc1 was read as RORgamma inh 13µM*, MCF10A rerep -4%, IL1B secr inh -6, SW480 rereplic -10% and Gal4-VP16 FLuc -21%.
CCOc1ccc(C2C=C(c3ccc(F)cc3)Nc3ncnn32)cc1 (stereo unspecified) was read as RORgamma inh 13µM*, MCF10A rerep -1%, IL1B secr inh -13, SW480 rereplic 3% and Gal4-VP16 FLuc inconclusive.
`O=C(CCN1CCOCC1)NNC(=S)NC(=O)c1ccccc1` gave RORgamma inh 14µM*, MCF10A rerep inconclusive, IL1B secr inh 16, SW480 rereplic -90% and Gal4-VP16 FLuc -1%.
Screening Cc1ccc(S(=O)(=O)NC2CCSC2=O)cc1C (stereo unspecified) returned MCF10A rerep -2%, IL1B secr inh 7 and SW480 rereplic -2%.
Screening CCOc1ccc(NC(=S)N2CCCC2)cc1 returned RORgamma inh -16%, MCF10A rerep 0%, IL1B secr inh 20, SW480 rereplic 5% and Gal4-VP16 FLuc -6%.
`CCOC(=O)COc1cccc2c(=O)n(CC(=O)NCc3ccccc3)ccc12` gave RORgamma inh 1%, MCF10A rerep 1.5µM*, IL1B secr inh 49, SW480 rereplic inconclusive and Gal4-VP16 FLuc -8%.
`COc1cccc(OC)c1OCCCCN1CCC(Cc2ccccc2)CC1` gave RORgamma inh -18%, MCF10A rerep 11%, IL1B secr inh -77*, SW480 rereplic 0% and Gal4-VP16 FLuc -2%.
For COc1ccc(/C=N/n2c(N)nc3ccccc32)cc1OC the results were RORgamma inh 13µM*, MCF10A rerep 2%, IL1B secr inh -60*, SW480 rereplic 1% and Gal4-VP16 FLuc inconclusive.
`O=c1[nH]c2ccccc2nc1/C=C/c1ccccc1` gave RORgamma inh -1%, MCF10A rerep 3.7µM*, IL1B secr inh 32, SW480 rereplic inconclusive and Gal4-VP16 FLuc -8%.
CC1CCN(c2oc(-c3cccc4ccccc34)nc2C#N)CC1 was read as RORgamma inh -5%, MCF10A rerep 10µM*, IL1B secr inh -26, SW480 rereplic 3% and Gal4-VP16 FLuc 0%.
CN(C)c1ccc(/C=N/NC(=S)NCc2ccco2)cc1 was read as RORgamma inh 1.8µM*, MCF10A rerep inconclusive, IL1B secr inh -19, SW480 rereplic -1% and Gal4-VP16 FLuc 5µM*.
`COc1ccc(C2CC=C(C(C)=O)CN2S(=O)(=O)c2ccc(Cl)cc2)cc1` (stereo unspecified) gave IL1B secr inh -22.
For COc1cc(CCCN2CCNC[C@@H]2Cc2ccc(O)cc2)cc(OC)c1OC the results were MCF10A rerep -2%, IL1B secr inh 12 and SW480 rereplic 2%.
Fc1cccc(-n2cc(-c3ccccc3)c3c(=S)nc[nH]c32)c1 was read as RORgamma inh 2.5µM*, MCF10A rerep 9%, IL1B secr inh 21, SW480 rereplic 4% and Gal4-VP16 FLuc 0.63µM*.
`COc1ccc(-n2cc(-c3ccc(OC)c(OC)c3)[nH]c2=S)cc1` gave RORgamma inh 2µM*, MCF10A rerep -1%, IL1B secr inh -1, SW480 rereplic inconclusive and Gal4-VP16 FLuc 10µM*.
For CCCc1cc(=O)[nH]c(SCC(=O)Nc2sccc2C#N)n1 the results were MCF10A rerep 1%, IL1B secr inh 12 and SW480 rereplic -7%.
For CCC1=NN(C(=O)C(=O)Nc2ccc(OC)cc2)C(O)(C(F)(F)F)C1 (stereo unspecified) the results were RORgamma inh inconclusive, MCF10A rerep -5%, IL1B secr inh 0, SW480 rereplic -1% and Gal4-VP16 FLuc -22%.
`O=C(/C=C/c1ccc(O)c(O)c1)OC1C[C@](O)(C(=O)O)C[C@@H](O)[C@H]1O` (stereo partly specified) gave RORgamma inh 22% and Gal4-VP16 FLuc 6%.
